In the library only some 7.3% were active in any assay of this set; here they are far more common.
Vaccinia mCherry = qHTS for Stage-Specific Inhibitors of Vaccinia Orthopoxvirus: mCherry Reporter Primary qHTS. actives 0.63% (n = 310,000). Potency, µM (series often up to 36.5 µM), usual class: inhibitors. Vaccinia virus mCherry reporter infection, fluorescence. AID 720579, 2013; calls by dose curve; tested in A549 cells; further: nearly all actives have a fitted effect of over 35% in size
Vaccinia Venus = qHTS for Stage-Specific Inhibitors of Vaccinia Orthopoxvirus: Venus Reporter Primary qHTS; Vaccinia virus Venus reporter expression, fluorescence; Potency, µM (highest dose often 36.5 µM), usual class: inhibitors; actives 0.46% (n = 330,000); AID 720580, 2013; calls by dose curve; tested in A549 cells; further: nearly all actives have a fitted effect of over 30% in size
FMDV antiviral = High Throughput Screening for Foot and Mouth Disease Virus Antivirals; FMDV antiviral cell-based qHTS; Potency, µM (series often up to 57.9 µM), usual class: inhibitors; actives 1.2% (n = 410,000); calls by dose curve; tested in HEK293T cells; further: read-out not given here; nearly all actives have a fitted effect of over 45% in size
HCMV inh = qHTS Assay for inhibitors of the human cytomegalovirus (HCMV) | HFF cells, HCMV-luciferase reporter, 72 h; stronger effect = lower value | activity change, negative = inhibition, % at 57.5 µM | actives 4.5% (n = 410,000); in the data active means activity change below about -60%; inconclusive means no clear call, values can overlap the other calls; inactive means above about -39%
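Compounds were evaluated in HFFs infected with an HCMV luciferase reporter virus (MOI 1 PFU/cell). Luciferase in lysates collected 72 h post infection served as the replication measure.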
HCV inhibitor = qHTS Assay for Inhibitors of Hepatitis C Virus (HCV); Potency, µM (series often up to 41.8 µM), actives largely listed as inhibitors; actives 3.4% (n = 340,000); Huh7.5.1 HCVcc-Cre infection, luciferase reporter, 44 h; active means well fitted inhibition curve with a large enough effect; inconclusive means small, poorly fitted or top-dose-only effect, or another doubt; inactive means no such curve, though single readings can be large or run the other way
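Whole-lifecycle infectious HCVcc-Cre system; cells 1,000/well, compound then virus (~0.5 moi) added 4 h after plating, 44 h culture. Luciferase read 15 sec following 15 min substrate incubation, room temp.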
Of the large screens only hits and unclear results are named; the others gave an inactive call.

COc1ccc(NS(=O)(=O)c2cc(NC(=O)c3cccs3)ccc2N2CCCC2)cc1	HCMV inh -97, HCV inhibitor inconclusive
CC1(C)SC(=S)N(/N=C/c2ccccc2O)C1N(O)C(=O)Nc1ccccc1 (stereo unspecified)	HCMV inh inconclusive, HCV inhibitor 11µM
O=C(NN=Cc1ccccc1O)c1cccc([N+](=O)[O-])c1	Vaccinia mCherry 1.12µM, Vaccinia Venus inconclusive, HCMV inh -96.5, HCV inhibitor 7.94µM
Cn1nc(C(F)(F)F)c(-c2ccccc2)c1NC(=O)c1cccnc1	none (no result: Vaccinia mCherry, Vaccinia Venus)
Cc1nnc(-c2cccc(Br)c2)c2cn(-c3ccccc3)nc12	HCV inhibitor inconclusive (no result: Vaccinia mCherry, Vaccinia Venus)
Cc1ccc(S(=O)(=O)N2CCN(c3nc(-n4c(=O)[nH]c5ccccc54)nc4ccccc34)CC2)cc1	none (no result: FMDV antiviral, HCMV inh, HCV inhibitor)
Cc1ccc(NC(=S)Nc2ccc(Cl)c(Cl)c2)c(OC(F)F)c1	Vaccinia Venus inconclusive, FMDV antiviral inconclusive, HCMV inh -75, HCV inhibitor inconclusive
Cc1ccc2c(c1)c(N=NC(N)=S)c(O)n2Cc1ccccc1	Vaccinia mCherry 0.89µM, Vaccinia Venus 1µM
COc1ccc(Nc2nc(-c3sc(C)nc3C)cs2)cc1	FMDV antiviral inconclusive, HCMV inh inconclusive, HCV inhibitor 8.9µM (no result: Vaccinia mCherry, Vaccinia Venus)
Cc1sc(NC(=O)c2ccccc2)c(C(c2ccccn2)N2CCN(CCO)CC2)c1C (stereo unspecified)	Vaccinia mCherry inconclusive, Vaccinia Venus inconclusive, HCMV inh -62.4, HCV inhibitor inconclusive
Cc1ccc(C)c(N(C)C(=O)C2CCN(S(=O)(=O)c3cccc4nsnc34)CC2)c1	none (no result: HCV inhibitor)
CCOC(=O)N1CCN(c2nc(-c3ccco3)cc(C(F)(F)F)n2)CC1	FMDV antiviral inconclusive, HCMV inh -62, HCV inhibitor inconclusive
Cc1ccc(OCCCCN2CCC(C)CC2)c(Br)c1	HCMV inh -66.5, HCV inhibitor inconclusive
CCOC(=O)N1CCN(C(=O)c2cnn3c(C(F)F)cc(-c4ccc(C)cc4)nc23)CC1	Vaccinia Venus inconclusive (no result: Vaccinia mCherry)
OC1(c2ccc(OC(F)F)cc2)CSC(=Nc2cccnc2)N1C1CC1 (stereo unspecified)	Vaccinia Venus inconclusive, FMDV antiviral inconclusive, HCV inhibitor 32µM
Cc1cc(Nc2cccc(C(F)(F)F)c2)nc2ccc(NC(=O)c3cccnc3)cc12	Vaccinia mCherry 10µM, Vaccinia Venus 11µM, FMDV antiviral 28µM, HCMV inh -107 (no result: HCV inhibitor)
CC1CN(S(=O)(=O)c2cccc(C(=O)N3CCC(C(N)=O)CC3)c2)CC(C)O1 (stereo unspecified)	none
CC(C)(C)OC(=O)N1CCC(c2c(C(=O)NCCN3CCC(Cc4ccccc4)CC3)cnn2-c2ccccc2)CC1	Vaccinia mCherry inconclusive, Vaccinia Venus 11µM, FMDV antiviral inconclusive, HCMV inh inconclusive (no result: HCV inhibitor)
S=C(Nc1ccc(Cl)cc1)NC1CCN(Cc2ccccc2)CC1	Vaccinia mCherry inconclusive, Vaccinia Venus inconclusive, FMDV antiviral inconclusive, HCV inhibitor 11µM
O=C(Nc1ccc(Oc2cccc(C(F)(F)F)c2)nc1)c1cccs1	FMDV antiviral inconclusive, HCMV inh -61, HCV inhibitor inconclusive
Cc1c(-c2ccccc2)n(-c2ccc(Cl)cc2)c2nc3c(c(=O)n(C)c(=O)n3C)n12	none (no result: HCV inhibitor)
CCc1ccc2nc(N(Cc3cccnc3)C(=O)Cc3ccccc3)sc2c1	none (no result: HCV inhibitor)
CC(C)C(=O)N1CCC[C@@H]1c1noc2ccccc12	none (no result: Vaccinia mCherry, Vaccinia Venus, FMDV antiviral, HCV inhibitor)
COc1cc2c(cc1OC)[C@@H]1N(C)c3ccccc3[C@@]13CCN[C@H]3C2	none (no result: Vaccinia mCherry, Vaccinia Venus, FMDV antiviral, HCV inhibitor)
CC(C)CN=Cc1c(O)c([N+](=O)[O-])cc2oc3c(c12)CCCC3	FMDV antiviral 32µM
O=C(NNC(=O)c1ccccc1OCc1ccccc1Cl)c1csc(N2CCOCC2)n1	HCV inhibitor 10µM (no result: Vaccinia mCherry, Vaccinia Venus)
O=C(c1ccc2c(c1)N(Cc1ccc(Cl)cc1)C(=O)c1ccccc1S2(=O)=O)N1CCc2ccccc21	none (no result: HCV inhibitor)
CC(=O)c1cn(CCOc2cc(C)ccc2C)c2ccccc12	FMDV antiviral inconclusive, HCV inhibitor 1.8µM
COc1ccc(NC(=O)Cc2csc(NC(=O)Nc3ccccc3OC)n2)c(OC)c1	Vaccinia mCherry inconclusive, FMDV antiviral inconclusive
CC1CCCC(NCC(O)COC(c2ccc(F)cc2)c2ccc(F)cc2)C1C (stereo unspecified)	Vaccinia mCherry inconclusive, Vaccinia Venus inconclusive, FMDV antiviral inconclusive, HCMV inh -97.2, HCV inhibitor inconclusive
Cc1cc2cc(CNC(=S)NC3CCCCC3)ccc2[nH]1	HCMV inh -63, HCV inhibitor 10µM (no result: Vaccinia mCherry, Vaccinia Venus)
COc1ccccc1-c1cn[nH]c1-c1ccc(OCc2ccc(F)cc2)cc1O	HCV inhibitor inconclusive (no result: Vaccinia mCherry, Vaccinia Venus)
O=[N+]([O-])c1ccc2c(c1)C=CC2	none (no result: FMDV antiviral, HCMV inh, HCV inhibitor)
O=C(CSc1ncc(-c2ccccc2)[nH]1)Nc1cccc(Br)c1	HCMV inh -66 (no result: HCV inhibitor)
CN1OC[C@@H]2CN(CC3CCCCC3)[C@H](c3ccc(-c4ccc(C#N)cc4)cc3)C[C@@H]21	none (no result: Vaccinia mCherry, Vaccinia Venus, FMDV antiviral, HCV inhibitor)
O=c1c(Br)c(Br)cnn1-c1ccccc1	Vaccinia mCherry inconclusive, Vaccinia Venus inconclusive, FMDV antiviral 14.1µM, HCMV inh -97.2, HCV inhibitor 8.91µM
CCOc1ccc(NC2=CC(=O)C(=O)c3ccccc32)cc1	Vaccinia mCherry inconclusive, Vaccinia Venus inconclusive, HCMV inh inconclusive, HCV inhibitor inconclusive
Cc1ccc(CNC(=O)C2CCCN(c3nnc(-n4c(C)ccc4C)s3)C2)cc1 (stereo unspecified)	none (no result: HCV inhibitor)
O=C(O)c1ccccc1N/N=C\c1ccnc2ccccc12	FMDV antiviral 10µM, HCMV inh inconclusive (no result: Vaccinia mCherry)
COc1cccc(CNC(=O)c2ccc(C)c(S(=O)(=O)N3CCCCC3)c2)c1	Vaccinia mCherry inconclusive, FMDV antiviral inconclusive, HCV inhibitor 10µM
Cc1nn2c(-c3cccc(NC(=O)c4ccc(Cl)cc4)c3)nnc2c2ccccc12	Vaccinia mCherry inconclusive (no result: HCV inhibitor)
CCN(C(=O)C1CCN(S(=O)(=O)c2ccc3c(c2)CCCN3C(=O)C2CCC2)CC1)c1cccc(C)c1	FMDV antiviral inconclusive (no result: HCV inhibitor)
CCCCCCc1cc2cc(S(=O)(=O)c3ccc(C)cc3)c(=O)oc2cc1O	none
C[C@H](Cc1ccc(O)c(O)c1)[C@@H](C)Cc1ccc(O)c(O)c1	none (no result: HCMV inh, HCV inhibitor)
CCOc1cccc(C=NNC(=O)C(=O)Nc2cccc(C(F)(F)F)c2)c1O	HCMV inh -62.3 (no result: Vaccinia mCherry, Vaccinia Venus, FMDV antiviral, HCV inhibitor)
Cc1ccc(Cn2c(=O)n(CCCCC(=O)NCCc3ccc(Cl)cc3)c(=O)c3ccccc32)cc1	none (no result: HCV inhibitor)
CCOC(=O)N1CCN(c2nc(-c3cccc(OC)c3)cc(C(F)(F)F)n2)CC1	HCV inhibitor inconclusive (no result: Vaccinia mCherry, Vaccinia Venus)
CCCCNC(=O)C1(C)CCCCN1C(=O)C1(c2ccc(Cl)cc2)CCCC1 (stereo unspecified)	none (no result: Vaccinia mCherry, Vaccinia Venus, FMDV antiviral, HCV inhibitor)
Cc1cc(NC(=O)c2ccccc2)n(-c2nc3ccccc3[nH]2)n1	HCV inhibitor inconclusive (no result: Vaccinia mCherry, Vaccinia Venus)
CN(C)CCCNC(=O)/C(=C\c1ccc(-c2cccc([N+](=O)[O-])c2)o1)NC(=O)c1ccccc1	Vaccinia mCherry inconclusive, HCMV inh -66, HCV inhibitor inconclusive
O=C(CCN1C(=O)/C(=C/c2ccccc2)SC1=S)N1CCCCCC1	HCMV inh -97.1, HCV inhibitor inconclusive
COc1ccc(/C(C)=N/OCC(=O)N=Nc2c(O)[nH]c3ccc(Br)cc23)cc1	FMDV antiviral 39.8µM, HCV inhibitor inconclusive
CC[C@@H](C)CCCCC(=O)N[C@H](CCN)C(=O)N[C@@H](C(=O)N[C@H](CCN)C(=O)N[C@@H]1CCNC(=O)C([C@@H](C)O)NC(=O)[C@@H](CCN)NC(=O)[C@@H](CCN)NC(=O)[C@@H](CC(C)C)NC(=O)[C@@H](Cc2ccccc2)NC(=O)[C@@H](CCN)NC1=O)[C@@H](C)O (stereo partly specified)	none (no result: HCMV inh, HCV inhibitor)
